Measurements from PubChem BioAssay AID1159580 (chemical genetic matrix, 2015).
Several values for one entry are separate records, joined by “and”; a condition that tells them apart may be missing. Equal values may be shown once. Hit rate of the full screen: of about 5,500 compounds, about 2,000 (36%) were called active. Not shown: some 18% with an inconclusive outcome. Rule as the data show it: active = normalized growth mostly below about 0.91 (no sharp cut-off); inconclusive = no clear call, values can overlap the other calls; inactive = mostly above about 0.92. The list shows a part of the results.

Experiment: chemical genetic growth profiling, strain panel (AID 1159580);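 also: tested at 20 µM; growth read once vehicle control cultures reached saturation at 30 °C; 1 = growth at the plate median or of vehicle wells; lower values mean less growth of the strain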
Conditions: S. cerevisiae deletion strains, growth OD

Measured: normalized growth

O=c1cc[nH]c(=S)[nH]1
inactive: locus YAL013W, strain DEP1, stronger effect = lower value 1.03 | locus YAL021C, strain ccr4, stronger effect = lower value 1.03 | locus YAL026C, strain drs2, stronger effect = lower value 0.987 | locus YAL030W, strain snc1, stronger effect = lower value 1 | locus YBL061C, strain skt5, stronger effect = lower value 1 | locus YBR009C, strain hhf1, stronger effect = lower value 0.964 | locus YBR021W, strain FUR4, stronger effect = lower value 1.02 | locus YBR023C, strain chs3, stronger effect = lower value 1.01 | locus YBR171W, strain sec66, stronger effect = lower value 1.01 | locus YBR229C, strain ROT2, stronger effect = lower value 1.01 | locus YBR231C, strain swc5, stronger effect = lower value 1.02 | locus YBR279W, strain paf1, stronger effect = lower value 0.997 | locus YCL011C, strain gbp2, stronger effect = lower value 0.997 | locus YCL016C, strain dcc1, stronger effect = lower value 1 | locus YCL029C, strain bik1, stronger effect = lower value 1.01 | locus YCL061C, strain MRC1, stronger effect = lower value 1.03 | locus YCL069W, strain vba3, stronger effect = lower value 1.01 | locus YCR088W, strain abp1, stronger effect = lower value 1.01 | locus YDL005C, strain med2, stronger effect = lower value 1.04 | locus YDL035C, strain GPR1, stronger effect = lower value 1.02 | locus YDL040C, strain nat1, stronger effect = lower value 1.01 | locus YDL074C, strain BRE1, stronger effect = lower value 1.03 | locus YDL101C, strain DUN1, stronger effect = lower value 1.03 | locus YDL134C, strain PPH21, stronger effect = lower value 1.02 | locus YDL185W, strain tfp1, stronger effect = lower value 1.01 | locus YDL192W, strain arf1, stronger effect = lower value 1.02 | locus YDR001C, strain nth1, stronger effect = lower value 1 | locus YDR069C, strain doa4, stronger effect = lower value 1.04 | locus YDR101C, strain arx1, stronger effect = lower value 1.01 | locus YDR137W, strain rgp1, stronger effect = lower value 1.04 | locus YDR150W, strain NUM1, stronger effect = lower value 1.01 | locus YDR159W, strain sac3, stronger effect = lower value 1.02 | locus YDR162C, strain NBP2, stronger effect = lower value 1.02 | locus YDR195W, strain ref2 1.03 | locus YDR297W, strain sur2, stronger effect = lower value 1.01 | locus YDR318W, strain mcm21, stronger effect = lower value 1.03 | locus YDR334W, strain swr1, stronger effect = lower value 1 | locus YDR335W, strain msn5, stronger effect = lower value 1.01 | locus YDR388W, stronger effect = lower value 1 | locus YDR392W, strain spt3, stronger effect = lower value 0.962 | locus YDR502C, strain sam2, stronger effect = lower value 1.03 | locus YEL003W, strain gim4, stronger effect = lower value 1 | locus YEL037C, strain rad23, stronger effect = lower value 0.991 | locus YEL061C, strain CIN8 (second series), stronger effect = lower value 1 | locus YEL061C, strain CIN8, stronger effect = lower value 1.01 | locus YER015W, strain faa2, stronger effect = lower value 1.01 | locus YER016W, strain bim1, stronger effect = lower value 1.01 | locus YER110C, stronger effect = lower value 1 | locus YER111C, strain swi4, stronger effect = lower value 1.01 | locus YER155C, strain BEM2 (second series), stronger effect = lower value 1.04 | locus YER155C, strain BEM2, stronger effect = lower value 1.01 | locus YER167W, strain BCK2, stronger effect = lower value 1.02 | locus YFR010W, strain ubp6, stronger effect = lower value 0.997 | locus YGL078C, strain dbp3, stronger effect = lower value 1.01 | locus YGL086W, strain mad1, stronger effect = lower value 1 | locus YGL167C, strain pmr1, stronger effect = lower value 1 | locus YGL173C, strain kem1, stronger effect = lower value 1.01 | locus YGL227W, strain vid30, stronger effect = lower value 1.01 | locus YGL240W, strain doc1, stronger effect = lower value 1.07 | locus YGL248W, strain PDE1, stronger effect = lower value 1.01 | locus YGL253W, strain hxk2, stronger effect = lower value 1.03 | locus YGR078C, strain PAC10, stronger effect = lower value 1.03 | locus YGR135W, strain pre9, stronger effect = lower value 1.02 | locus YGR229C, strain SMI1, stronger effect = lower value 1.03 | locus YGR252W, strain gcn5, stronger effect = lower value 1.09 | locus YHR013C, strain ard1, stronger effect = lower value 1.04 | locus YHR027C, strain rpn1, stronger effect = lower value 1 | locus YHR030C, strain SLT2, stronger effect = lower value 1.02 and 0.995 | locus YHR079C, strain IRE1 (second series), stronger effect = lower value 0.999 | locus YHR079C, strain IRE1, stronger effect = lower value 1.01 | locus YHR094C, strain hxt1, stronger effect = lower value 0.983 | locus YHR129C, strain ARP1, stronger effect = lower value 1.01 | locus YHR142W, strain chs7, stronger effect = lower value 0.987 | locus YHR200W, strain rpn10, stronger effect = lower value 1.02 | locus YIL066C, strain RNR3, stronger effect = lower value 1.03 | locus YIL073C, strain SPO22, stronger effect = lower value 1.03 | locus YIL125W, strain kgd1, stronger effect = lower value 1.01 | locus YIR030C, strain dcg1, stronger effect = lower value 1.01 | locus YJL092W, strain hpr5, stronger effect = lower value 1 | locus YJL095W, strain BCK1 (second series), stronger effect = lower value 1.01 | locus YJL095W, strain BCK1, stronger effect = lower value 1.04 and 1.01 | locus YJL115W, strain asf1, stronger effect = lower value 1.01 | locus YJL129C, strain trk1, stronger effect = lower value 1.01 | locus YJL134W, strain LCB3, stronger effect = lower value 1.01 | locus YJL154C, strain vps35, stronger effect = lower value 1.01 | locus YJL164C, strain tpk1, stronger effect = lower value 0.983 | locus YJL166W, strain qcr8, stronger effect = lower value 1.03 | locus YJL168C, strain set2, stronger effect = lower value 0.997 | locus YJL187C, strain SWE1 (second series), stronger effect = lower value 1.04 | locus YJL187C, strain SWE1, stronger effect = lower value 1.01 | locus YJR043C, strain POL32, stronger effect = lower value 1.02 | locus YJR066W, strain TOR1, stronger effect = lower value 0.917
